Screens (PubChem BioAssay)
Sampled rows, rich in hits. Any-hit rate of the full collection: about 5.9%.
RORg inh: inhibitors of mouse ROR gamma transcriptional activity; Drosophila S2 Gal4-RORgamma UAS-luciferase reporter, 20 h; Potency, µM (top dose mostly 53.6 µM), for the others: top-dose activity change, negative = inhibition, hits mostly inhibitors; 310,000 compounds, 5.4% hits; AID 2551; note: potency is the fitted concentration of half-maximal effect; nearly all actives have a fitted effect of over 60% in size
Target sequence (P51450 whole entry, looked up, the tested form may be a part): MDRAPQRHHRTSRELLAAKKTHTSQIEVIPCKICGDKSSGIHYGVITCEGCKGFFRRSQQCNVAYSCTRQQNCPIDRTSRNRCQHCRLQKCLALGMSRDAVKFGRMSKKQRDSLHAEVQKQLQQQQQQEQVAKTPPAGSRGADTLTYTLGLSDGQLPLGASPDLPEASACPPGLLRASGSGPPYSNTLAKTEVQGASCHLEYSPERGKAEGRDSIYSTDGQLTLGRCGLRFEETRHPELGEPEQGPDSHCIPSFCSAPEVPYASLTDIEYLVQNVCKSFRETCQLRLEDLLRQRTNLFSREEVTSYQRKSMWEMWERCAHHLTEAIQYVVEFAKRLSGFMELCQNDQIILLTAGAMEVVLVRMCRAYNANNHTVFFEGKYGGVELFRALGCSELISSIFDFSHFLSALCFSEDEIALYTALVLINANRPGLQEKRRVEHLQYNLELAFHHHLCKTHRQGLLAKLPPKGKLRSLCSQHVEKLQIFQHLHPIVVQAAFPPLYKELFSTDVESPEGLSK
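Using a luciferase readout, inhibitors were identified by reduced reporter activity in Drosophila cells coexpressing a copper-inducible Gal4–ROR gamma fusion and UAS-driven Photinus luciferase, incubated 20 hr after 700 uM copper sulfate.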
Coupling enz: counter-screen for Giardia aldolase inhibitors: coupling enzyme system | coupling enzyme system counterscreen, AmpLite Red fluorescence | activity change, negative = inhibition, % at 58.2 µM, hits read low | 290,000 compounds, 0.67% hits | AID 2472; in the data active = activity change below about -30%
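Coupling enzymes only (glyceraldehyde-3-phosphate) + compound, at 57.5 uM final, 10 min RT; add substrate/coupling/AmpLite Red mix, 20 min RT; fluorescence ex 525/em 598 nm. Actives flag coupling-system interference.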
GALK inh: blocks human galactokinase activity; 270,000 compounds, 0.007% hits; P51570; Potency, µM (titrated, usually from 57.5 µM), without a hit: at the top dose activity change, negative = inhibition, most hits filed as inhibitors; Purified GALK, Kinase-Glo residual ATP luminescence; note: potency is the fitted concentration of half-maximal effect
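The enzyme phosphorylates galactose (100 uM) using ATP (35 uM); inhibition is detected as higher residual ATP, quantified by bioluminescence after 1 h reaction at room temperature, pH 8.0.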
Gal4-VP16 FLuc: counter-screen for ROR gamma inhibitors: Gal4-VP16 reporter | Drosophila S2 Gal4-VP16 UAS-luciferase, luminescence, 20 h | Potency, µM (titrated, usually from 53.6 µM), for the others: at the top dose activity, negative = inhibition, usual class: inhibitors | 310,000 compounds, 3.5% hits;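 note: Gal4-VP16 expression switched on by copper sulfate through the metallothionein promoter; potency is the fitted concentration of half-maximal effect; nearly all actives have a fitted effect of over 50% in size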
TrxR1 inh: inhibitors of rat thioredoxin reductase 1 | O89049 | recombinant rTrxR1, NADPH fluorescence consumption, selenite substrate | Potency, µM (top dose mostly 114 µM), for the others: at the top dose activity change, negative = inhibition, usual class: inhibitors | 390,000 compounds, 1% hits; note: potency is the fitted concentration of half-maximal effect; nearly all actives have a fitted effect of over 65% in size
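Rat TrxR1 (90 nM in the dispensed reagent) was pre-reduced with 400 uM NADPH for 5 min at room temperature, then incubated with compound for 15 min. After 400 uM selenite was added, NADPH fluorescence (Ex 340/Em 450 nm) was followed for 8 min.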
TrxR1 substrate: is turned over as a substrate by rat TrxR1. O89049. purified TrxR1 substrate turnover, NADPH consumption readout. Potency, µM (series often up to 114 µM), inactives show top-dose activity change, negative = substrate turnover. 390,000 compounds, 0.01% hits. AID 588456; note: potency is the fitted concentration of half-maximal effect; nearly all actives have a fitted effect of over 50% in size
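Rat TrxR1, dispensed at 90 nM, was prereduced with 400 uM NADPH (final) for 5 min at ~22 deg C, then incubated with compound 15 min before 400 uM selenite. A first-read NADPH fluorescence drop versus no-compound background flagged substrates.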
* = called active by the depositor; ? = inconclusive; . = no result shown; [ ] = remark or other dose. Unless noted, calls come from the whole dose curve; as a rule, active = well fitted curve in the direction sought with a large enough effect; inconclusive = small, poorly fitted or top-dose-only effect, or another doubt; inactive = no such curve, though single readings can be large; an effect the other way counts as inactive or inconclusive. % is set by controls: 0 for no effect and ±100 for the full control effect.

SMILES | RORg inh | Coupling enz | GALK inh | Gal4-VP16 FLuc | TrxR1 inh | TrxR1 substrate
CCCCCNC(=O)C1CCC(Cn2c(=O)c3sccc3n(CC(=O)NCc3cccc(OC)c3OC)c2=O)CC1 (stereo not drawn) | . | . | . | . | 7.0% | -4.3%
COc1cc(/C=C2/SC(=S)N(CC(=O)Nc3nc4ccccc4s3)C2=O)cc(OC)c1OC | 10µM* | 5.9 | 0.7% | -1.8% | -2.5% | -8.2%
O=c1c(Cl)c(NCCCO)cnn1-c1nc2ccccc2[nH]1 | 5.01µM* | 1.5 | 0.2% | 3.55µM* | 3.55µM* | -2.1%
Cc1c(CCO)c(=O)[nH]n1C(=O)c1ccc(F)cc1 | 10µM* | 2.2 | -3.1% | 11.2µM* | -8.6% | -3.4%
COc1cccc(-c2nnc(NC(C)=O)o2)c1 | ? | 5.7 | 2.0% | ? | 22.7% | -0.1%
Cc1cc2c(N=O)c(NO)ccc2[nH]1 | 5.01µM* | -29.2 | 0.2% | 3.16µM* | -10.9% | -8.6%
CC(NC(=O)CCC(=O)NCc1ccc(F)cc1)c1ccccc1 (stereo not drawn) | -22.8% | 1.8 | 5.2% | -17.6% | 19.9% | 2.1%
O=c1c2c([nH]n1-c1ccccc1)CCCC2 | -17.6% | 0.4 | -0.1% | -1.0% | 13.4% | 7.9%
COc1c(O)cc2oc(-c3ccc(O)cc3)cc(=O)c2c1O | ? | -1.3 | -3.5% | ? | 4.7% | -11.5%
COc1ccc(C(=O)/C=C/c2ccc(O)cc2)cc1 | 0.316µM* | 7.5 | -3.3% | 2µM* | -3.1%[57.1 µM] | 2.9%[57.1 µM]
Cc1cccc(OCCC(=O)NCC(=O)Nc2cccc(C)c2C)c1 | -8.2%[10 µM] | -35.1* | -0.5% | -5.6% | -2.9% | -1.5%
O=C(Nc1ccncc1)c1cc(F)cc(F)c1 | ? | 2.0 | -1.5% | 25.1µM* | 18.3% | -4.7%
CN(C)C(=O)COc1ccc(C(=O)/C=C/c2cccnc2)cc1 | 17.8µM* | 3.9 | 4.7% | ? | -23.3% | -7.4%
CCN(CC(=O)Nc1cc(Cl)ccc1C)C(=O)CCOc1ccccc1C | 11.9% | . | -4.0% | 12.6% | 39.8µM* | 3.9%
C/C(=N\Nc1ccccn1)c1ccc2c(c1)OCO2 | ? | -7.9 | 0.3% | ? | 11.6%[57.1 µM] | 1.5%[57.1 µM]
Cc1ccc(/C=N/n2c(C3CCCCC3)n[nH]c2=S)cc1 | 2.51µM* | 0.2 | . | 7.08µM* | 0.9%[57.1 µM] | 11.3%[57.1 µM]
O=S(=O)(/C=C/C=C/S(=O)(=O)c1ccccc1)c1ccccc1 | . | . | . | . | 2µM* | 12.4%[57.1 µM]
Cc1cc(N2CCOCC2)nc(NCc2ccccc2)n1 | 7.0% | 0.6 | 1.3% | ? | 4.4% | 2.9%
CCSC1=N/C(=C\c2ccc(C(=O)O)cc2)C(=O)S1 | 19.9% | 2.1 | 0.1% | 11.0% | -26.4% | -7.4%
COc1ccc(CNC(=S)Nc2ccc(F)c(Cl)c2)cc1OC | 11.2µM* | -2.4 | 0.7% | -7.9% | 4.1%[57.1 µM] | -0.7%[57.1 µM]
Cc1ccc(-c2c(C)nn3c(N4CCOCC4)cc(C)nc23)cc1 | -7.6% | -0.6 | . | 4.4% | 11.1% | 1.3%
O=c1c2ccccc2nc(-c2ccccc2)n1CCN1CCOCC1 | 6.7% | -1.8 | 0.9% | -1.6% | -2.4% | 3.4%
CCc1ccc(C2=CC(c3cc(Br)ccc3F)n3ncnc3N2)cc1 (stereo not drawn) | ? | 2.0 | -1.7% | 14.1µM* | ? | 26.2%
Cn1c(OCc2cccnc2)nc2c1c(=O)n(Cc1ccc(F)cc1)c(=O)n2C | -33.7% | 2.4 | 3.8% | -12.9% | 7.5% | -4.7%
COc1ccc(NS(=O)(=O)c2cccc(NC(=O)c3ccc(S(=O)(=O)N4CCCCCC4)cc3)c2)cc1 | -52.4% | -2.8 | -2.6% | 3.16µM* | -6.2% | -12.6%
CCOC(=O)c1c(NC(=O)c2cc3ccccc3c(=O)o2)sc2c1CCCC2 | . | . | . | . | 7.7% | 2.9%
